The values that follow come from the supplement of paper PMC10338343.

± gives the standard deviation.

This assay relates to MILI (PIWIL2) piRISC loaded with piRNA #1 (26 nt). In words: pre-steady-state target cleavage rate (min^-1); guide: piRNA #1 5'p-UGAGGUAGUAGGUUGUAUAGUAUCCA; MIWI and MILI are mouse PIWI proteins and EfPiwi is from a freshwater sponge; tags in brackets are library labels; higher = faster piRNA-guided slicing of the target. The settings on record: auxiliary factor: 500 nM mouse GTSF1. The method, then: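 Cleave-'n-Seq: a library of target RNAs (target site embedded in constant flanks, ACAGCATTCCGCGTTAGTGATATCCG... 5' flank; DNA-blocked outside the site) at 0.1 nM was incubated with 1 nM active mouse MILI or MIWI piRISC (synthetic 5'-monophosphorylated piRNA guide) with or without 500 nM mouse GTSF1 at 33 °C for 1 min to 16 h. Uncleaved targets were sequenced and normalised to non-target controls, and the pooled three trials were fitted to a burst-and-steady-state model to give the pre-steady-state cleavage rate (min^-1; k3 is constrained to at most 1e-4). Sequence is the target site only; target names encode pairing extent (gX:gY) and contiguous / 1-mismatch / 2-mismatch / bulge geometry. Fits with R² ≤ 0 are excluded.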
Regarding GGAGAGAUACUAUACAACCUACUACCUCA, the “pre-steady-state target cleavage rate” value was determined as 0.202 ± 0.017.

Turning to GGAGACCUAACUAUAGAACCUACUACCACA, the “pre-steady-state target cleavage rate” value came out at 0.0663 ± 0.019.

On to GGAGAGGAUACUAUACACCUACUACCUCA, for which the “pre-steady-state target cleavage rate” value is 0.0354 ± 0.0068.

Turning to GGAGACCUAUGUAUUCAACCUACUUCCUCA, the “pre-steady-state target cleavage rate” value came to 0.00515 ± 0.0026.

With GGAGACCUAUGUAUACAUCCUACUACCUCA, the “pre-steady-state target cleavage rate” value is 0.124 ± 0.012.

As for GGAGUGGAACUAUACAACCUACUACCUCA, the “pre-steady-state target cleavage rate” value was determined as 0.159 ± 0.011.

As to GGAGACCAUACUAUACAACCUACUACUCA, the “pre-steady-state target cleavage rate” value is 0.204 ± 0.026.

On to GGAGACGAUACUAUACAAACUACUACCUCA, for which the “pre-steady-state target cleavage rate” value was 0.245 ± 0.015.

With GGAGACCAUAGUAUACAACCUAGUACCUCA, the “pre-steady-state target cleavage rate” value is 0.0677 ± 0.011.

Take GGAGACCUAACUAUAACAACCUACUACCUCA: the “pre-steady-state target cleavage rate” value was determined as 0.0743 ± 0.018.

GGAGACCUAUGAUUACAACCUACUAGCUCA: the “pre-steady-state target cleavage rate” value was 0.00322 ± 0.0026.

Turning to GGAGACGAUACUAUAAAACCUACUACCUCA, the “pre-steady-state target cleavage rate” value stood at 0.184 ± 0.013.

As for GGAGACGAUCCUAUACAACCUACUACCUCA, the “pre-steady-state target cleavage rate” value came to 0.174 ± 0.025.

With GGAGACGAUAUCUAUACAACCUACUACCUCA, the “pre-steady-state target cleavage rate” value was determined as 0.0966 ± 0.013.

With GGAGACGAUACUAUACAACCGACUACCUCA, the “pre-steady-state target cleavage rate” value turned out to be 0.00402 ± 0.0035.

For “GGAGACCUAUGAUAUGUUGGUACUACCUCA [g2:g10:cont:t1A]”, the “pre-steady-state target cleavage rate” value is less than 0.0001.

As for GGAGACCUAUGAUAUGUUCCUACAAGCUCA, the “pre-steady-state target cleavage rate” value was less than 0.0001.

Turning to GGAGAGGAUACUAUACUACCUACUUCCUCA, the “pre-steady-state target cleavage rate” value was 0.0617 ± 0.016.

For the sequence GGAGACCAUACUAUACAACCUCUACCUCA, the “pre-steady-state target cleavage rate” value was determined as 0.00997 ± 0.0029.

In the case of GGAGACCUAUCUUUACAACCAACUACCUCA, the “pre-steady-state target cleavage rate” value amounted to 0.0039 ± 0.0033.

Turning to GGAGACCUAUGUAUACAACGUACUACCUCA, the “pre-steady-state target cleavage rate” value was 0.00969 ± 0.0018.

With GGAGUCGAUACUAUACAAGCUACUACCUCA, the “pre-steady-state target cleavage rate” value came out at 0.142 ± 0.011.

On to GGAGACGAUACUAACAACCUACUACCUCA, for which the “pre-steady-state target cleavage rate” value was determined as 0.173 ± 0.012.

In the case of GGAGACCUUAGUAUACAACCUUCUACCUCA, the “pre-steady-state target cleavage rate” value was determined as 0.00489 ± 0.0033.

Take GGAGACCUUACUAUACAAGCAACUACCUCA: the “pre-steady-state target cleavage rate” value was found to be 0.0104 ± 0.0031.

As to GGAGACCUAUGUAUACAUCCUAGUACCUCA, the “pre-steady-state target cleavage rate” value worked out at 0.015 ± 0.0049.

For the sequence GGAGACCUAUCUUUACAACCUACAACCUCA, the “pre-steady-state target cleavage rate” value was 0.0745 ± 0.01.

As to GGAGACCAUACUAAACAACCUUCUACCUCA, the “pre-steady-state target cleavage rate” value came to 0.00805 ± 0.0035.

Turning to GGAGAGGAUACAAUACAACCUACAACCUCA, the “pre-steady-state target cleavage rate” value came out at 0.115 ± 0.015.

Take GGAGACGAUACUAUACAACCUACCACCUCA: the “pre-steady-state target cleavage rate” value was found to be 0.122 ± 0.018.

For the sequence GGAGAGGAUAGUAUACAUCCUACUACCUCA, the “pre-steady-state target cleavage rate” value stood at 0.0609 ± 0.011.

Regarding GGAGACCAUAGUAUACAACCAACUACCUCA, the “pre-steady-state target cleavage rate” value stood at 0.00718 ± 0.0021.

Turning to GGAGACCUAUCUAUACAACCAUACUACCUCA, the “pre-steady-state target cleavage rate” value amounted to 0.0049 ± 0.0031.

Consider GGAGACCUAACUAAACAUCCUACUACCUCA, for which the “pre-steady-state target cleavage rate” value was 0.216 ± 0.036.

Regarding GGAGACGAUAGUAUACAACCUACUACCUCA, the “pre-steady-state target cleavage rate” value is 0.147 ± 0.011.

On to GGAGACCUAUGUAUACAACGAACUACCUCA, for which the “pre-steady-state target cleavage rate” value turned out to be 0.00287 ± 0.002.

With GGAGACCUAUGAUCACAACCUACUACCUCA, the “pre-steady-state target cleavage rate” value is 0.00534 ± 0.0024.

GGAGACCUAUGAAUACAACCUACUACCCCA: the “pre-steady-state target cleavage rate” value worked out at 0.00425 ± 0.0034.

GGAGACCAUACUAAACAACCAACUACCUCA: the “pre-steady-state target cleavage rate” value turned out to be 0.00724 ± 0.003.

Consider GGAGACCUAACUAUACAACCUACUUCCUGA, for which the “pre-steady-state target cleavage rate” value came out at 0.0081 ± 0.0069.
